In PubChem BioAssay AID1117319 (Southern Research Institute, 2015):
About 1,500 (0.58%) of roughly 260,000 compounds were called active. Not shown: some 5% with an inconclusive outcome.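 Rule for the calls: active = inhibition above a set limit at one or more doses, reproduced on every date tested; inconclusive = results disagree between test dates, or hit never tested in dose response; inactive = the rest.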 The list is a sample of the results. Potency and affinity values are given separately.

molecular target: Virion infectivity factor (Human immunodeficiency virus type 1 group M subtype B (isolate BH10)) + Virion infectivity factor (Human immunodeficiency virus type 1 group M subtype B (isolate BRU/LAI)) + Virion infectivity factor (Human immunodeficiency virus type 1 group M subtype B (isolate PCV12)) + Virion infectivity factor (Human immunodeficiency virus type 1 group M subtype B (isolate HXB2)) + DNA dC->dU-editing enzyme APOBEC-3G (Homo sapiens) (UniProt P69720+P69721+P69722+P69723+Q9HC16); test: HIV-1 Vif–A3G interaction blockers – biochemical, TR-FRET, GST-Vif 1-94, biotin-A3G peptide, dose response retest, primary screen (AID 1117319); conditions: TR-FRET GST-Vif / biotin-A3G peptide binding; active compounds read high;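 note: Vif residues 1-94 fused to GST binding biotinylated APOBEC3G peptide 110-148; 0% = full assay without inhibitor and 100% = GST in place of GST-Vif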

inhibition, inactive:
CCCCn1c(=S)[nH]c2ccc(N3CCOCC3)cc2c1=O -3.86%
O=c1c2cc(N3CCOCC3)ccc2[nH]c(=S)n1Cc1ccc(Cl)cc1 -2.52%
O=c1c2cc(N3CCOCC3)ccc2[nH]c(=S)n1CCN1CCCC1 12.5%
O=c1c2cc(N3CCOCC3)ccc2[nH]c(=S)n1Cc1ccccc1Cl -15.9%
CN(C)C(CNS(=O)(=O)c1ccc(F)cc1)c1cccnc1 (centres undefined) -1.58%
CN(C)S(=O)(=O)c1ccc(Cl)c(C(=O)NNC(=O)c2ccc3c(c2)OCO3)c1 -8.17%
Cc1ccsc1C(=O)NC(C)c1ccc2c(c1)OCO2 (centres undefined) 0.99%
CCSc1nnc(Nc2ccc(C)cc2)s1 1.17%
CC(C)C12CN3CC(C(C)C)(CN(C1)C3c1ccc3c(c1)OCO3)C2=O (centres undefined) 2.83%
Cc1ccc2oc(-c3ccc(NC(=O)c4ccncc4)cc3O)nc2c1 -2%
O=C(COC(=O)c1ccc(S(=O)(=O)C(F)F)cc1)Nc1cccnc1Cl 10.1%
Cc1cc(C)n2nc(SCC(=O)N3CCC(C(=O)O)CC3)nc2n1 0.2%
Cc1cccc(OCc2nnc(NC(=O)Cc3cccs3)s2)c1 -15.6%
Clc1ccccc1Oc1cnc2ccccc2n1 31.7%
O=c1c(OC2OC(CO)C(O)C(O)C2O)c(-c2ccc(O)c(O)c2)oc2cc(O)cc(O)c12 (centres undefined) -4.71%
O=c1c(O[C@@H]2O[C@H](CO)[C@@H](O)[C@H](O)[C@H]2O)c(-c2ccc(O)c(O)c2)oc2cc(O)cc(O)c12 -5.92%
COc1ccc(-c2oc3c(CC=C(C)C)c(O[C@@H]4O[C@H](CO)[C@@H](O)[C@H](O)[C@H]4O)cc(O)c3c(=O)c2O[C@@H]2O[C@@H](C)[C@H](O)[C@@H](O)[C@H]2O)cc1 0.27%
C[C@@H]1O[C@@H](OC[C@H]2O[C@@H](Oc3c(-c4ccc(O)c(O)c4)oc4cc(O)cc(O)c4c3=O)[C@H](O)[C@@H](O)[C@@H]2O)[C@H](O)[C@H](O)[C@H]1O -12%
CN(C)C(CNC(=O)CCc1c[nH]c2ccccc12)c1ccccc1 (centres undefined) 0.02%
O=C(COC(=O)C1CCN(S(=O)(=O)c2cccs2)CC1)Nc1ccccc1 -2.54%
CCN(Cc1ccccc1)C(=O)Cn1c(C(C)O)nc2ccccc21 (centres undefined) -14.7%
CC(=O)OC1C(OC(C)=O)C2C(C)CC3OC(=O)C(C)C3CC2(C)C1OC(C)=O (centres undefined) 1.67%
COc1ccc(C(OCC(O)CNCCc2ccc(S(N)(=O)=O)cc2)c2ccc(OC)cc2)cc1 (centres undefined) -0.36%
Cc1ccc(-n2c(CCC(=O)O)ccc2-c2cccs2)cc1 9.93%
CC(=O)c1ccc(-n2c(CCC(=O)O)ccc2-c2cccs2)cc1 7.93%
Cc1c(C(=O)Nc2ccccc2-c2ccccc2)cccc1[N+](=O)[O-] 22.9%
Cc1nn(C)cc1CNC(=O)c1cccc(Cl)c1 0.88%
Cc1ccccc1CNC(=O)c1ccc(Cl)c([N+](=O)[O-])c1 3.74%
COCC(C)OC(=O)c1c(N)n(-c2ccc(OC)c(OC)c2)c2nc3ccccc3nc12 (centres undefined) 7.95%
COc1cc(/C=C/C(=O)OCC(=O)Nc2ccc3c(c2)OCCO3)ccc1OCC#N -0.31%
N#CC1=C2C=Cc3ccccc3N2CCCC1=O 6.87%
COC(=O)C(C)Sc1nnc(Cc2cc(=O)[nH]c(=O)[nH]2)n1-c1ccc(OC)cc1 (centres undefined) 7.85%
Cc1ccc(C)c(-n2c(Cc3cc(=O)[nH]c(=O)[nH]3)nnc2SC(C)C)c1 71.3%
Cn1c(=O)c2c(nc(CN3CCN(C(=O)c4ccco4)CC3)n2Cc2cccc(Cl)c2)n(C)c1=O 7.79%
COc1ccccc1OCC(=O)N1CCCC(Nc2cccc(F)c2)C1 (centres undefined) -1.81%
COCC(=O)n1nc(-c2ccccc2)nc1NCc1ccc(N(C)C)cc1 -5.23%
Cc1cc(C)n(CC(=O)N2CCc3ccccc32)c(=O)c1C#N -19.3%
Cc1cc(O)ccc1C1(c2ccc(O)cc2C)OC(=O)c2ccccc21 -0.95%
O=C1OC2(c3ccccc31)c1ccccc1-c1ccccc12 -7.13%
Cc1cccc(NC(=O)CN2CCN(C(=O)c3oc4c(Cl)cccc4c3C)CC2)c1C -10%
Cc1cccc(Nc2nc(N)c([N+](=O)[O-])c(N3CC(C)OC(C)C3)n2)c1 (centres undefined) -1.71%
COC(Cc1n[nH]c(=S)n1-c1ccc(Cl)cc1)OC -7.57%
COC(Cc1nnc(SC)n1-c1ccccc1)OC 6.71%
Cc1ccc(C2N(c3ccccc3)C(=S)N3CCCN23)cc1 (centres undefined) 19.3%
Nc1ccc(C(=O)Nc2ccc3cc(S(=O)(=O)O)ccc3c2)cc1 7.06%
O=C(O)c1cc2cc(S(=O)(=O)O)ccc2cc1O 26.7%
COc1ccccc1Nc1ccc2c(O)cc(S(=O)(=O)O)cc2c1 15.2%
O=C(O)c1cc(S(=O)(=O)O)cc(Nc2c3ccccc3nc3ccccc23)c1O 5.42%
Nc1ccc(C(=O)Nc2ccc3c(O)cc(S(=O)(=O)O)cc3c2)cc1 29.1%
O=S(=O)(O)c1ccc(O)c2cc(Nc3ccccc3)ccc12 -8.31%
O=C(O)c1cc(NS(=O)(=O)c2ccc3ccccc3c2)ccc1O -12.2%
CC(=O)Nc1ccc2c(O)cc(S(=O)(=O)O)cc2c1 19.9%
COc1ccccc1CNC(=O)CNC(=O)Cn1cnc2ccccc2c1=O 8.94%
COC(=O)c1c(NC(=O)C2(C)Cc3ccccc3C(=O)O2)sc2c1CCCC2 (centres undefined) 20.6%
O=C(Nc1nnc(Cc2ccccc2)s1)C1CCC1 6.12%
NC(=O)CN(N=Nc1cccc([N+](=O)[O-])c1)c1cccc([N+](=O)[O-])c1 10.3%
COc1ccccc1C(=O)NC(CCSC)C(=O)NNC(=O)c1ccc(F)cc1 (centres undefined) -6.52%
CCCN(C(=O)c1cc(S(=O)(=O)N(C)c2ccc(OCC)cc2)ccc1C)C1CCS(=O)(=O)C1 (centres undefined) 2.41%
Cc1nnc(SCC(=O)Nc2ccccc2)n1CCc1ccccc1 -1.11%
CC1(C)CC(NS(=O)(=O)c2ccccc2)CC(C)(C)N1 13.5%
CC1(C)CC(NC(=O)C(c2ccccc2)c2ccccc2)CC(C)(C)N1 -4.99%
CC(C)(C)c1cc(NC(=O)CCSc2nnc3ccccn23)cc(C(C)(C)C)c1 -5.51%
O=C1CCC/C1=C/Nc1ccc(Cl)cc1 -0.33%
O=C1/C(=C/Nc2ccc3c(c2)OCO3)CCc2ccccc21 27.2%
O=C1/C(=C\c2ccc3c(c2)OCO3)CCC/C1=C/c1ccc2c(c1)OCO2 1.07%
O=C1CCCC/C1=C/Nc1ccc(C(=O)O)cc1 28.3%
CC(C)(C)NC(=O)Cn1c(=O)c(=O)n(Cc2ccccc2)c2ccc(Cl)cc21 -13.9%
NS(=O)(=O)c1ccc(NC(=S)N2CCN(c3ccc(Cl)c(Cl)c3)CC2)cc1 -1.39%
Cc1ccc(-n2ncc3c(NCc4cccnc4)ncnc32)cc1C -0.06%
CC(=O)Nc1ccc2c(COC(=O)CC3Sc4ccccc4NC3=O)cc(=O)oc2c1 (centres undefined) -2.31%
COCCN(C(=O)COC(=O)CCn1c(C)csc1=O)c1c(N)n(Cc2ccccc2)c(=O)[nH]c1=O 3.17%
COC(=O)[C@@H](N)Cc1ccc(O)cc1 1.26%
COC(=O)C(N)Cc1ccc(O)c(O)c1 (centres undefined) 21.5%
CC(NC(=O)Cn1cnnn1)C12CC3CC(CC(C3)C1)C2 (centres undefined) -1.37%
O=C(Cc1csc(N2CCOCC2)n1)N/N=C/c1ccccc1C(=O)O 6.57%
O=C(Cc1csc(N2CCOCC2)n1)N/N=C/c1ccc(Cl)cc1Cl -5.97%
O=C(CCN1CCN(c2ccccc2)CC1)N/N=C/c1ccccc1O -5.36%
COc1ccc(/C=N/NC(=O)CCN2CCN(c3ccccc3)CC2)c(OC)c1OC 8.69%
Cc1cccc(NC(=S)NCc2ccc(F)cc2)c1 -7.76%
Cc1nn(C)c(Cl)c1C(=O)NCC(=O)O -8.59%
CCN1CCCC1Cn1cnc2c([nH]c3cccc(Cl)c32)c1=O (centres undefined) 32.2%
Cc1ccc(S(=O)(=O)n2nc(OC(=O)c3ccco3)cc2N)cc1 7.76%
COc1ccc(OC)c(NC(=O)COC(=O)c2ccc(S(=O)(=O)N3CCCCC3)cc2)c1 -4.24%
COc1ccc(OCCCC(=O)OC(C)C(=O)Nc2ccc(S(N)(=O)=O)cc2)cc1 (centres undefined) 1.05%
CC1CCC(NC(=O)c2cc(Cl)nc3ccccc23)CC1 (centres undefined) -9.79%
Cc1noc(/C=C/c2ccco2)c1S(=O)(=O)N1CCC(C(=O)N2CCc3ccccc3C2)CC1 26.3%
Cc1noc(/C=C/c2ccco2)c1S(=O)(=O)N1CCC(C(=O)N2CCc3ccccc32)CC1 10.8%
CCOC(=O)c1c(C)[nH]c(C(=O)CSc2nnnn2-c2ccc(C)cc2)c1C -6.65%
CCOc1cc(C)c(Cl)cc1S(=O)(=O)N(CC)CC -2.91%
